# Data taken from PubChem BioAssay AID1159580 (chemical genetic matrix, 2015).
# The whole screen tested about 5,500 compounds, of which about 2,000 (36%) were called active. Not shown: some 18% with an inconclusive outcome. The list shows a part of the results. A number with no mark means an inactive call. Cut-off read from the data, not from the text of the source: active = normalized growth mostly below about 0.91 (no sharp cut-off); inconclusive = no clear call, values can overlap the other calls; inactive = mostly above about 0.92.
# Test: chemical genetic growth profiling, strain panel (AID 1159580);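 note: tested at 20 µM; growth read once vehicle control cultures reached saturation at 30 °C; 1 = growth at the plate median or of vehicle wells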
# Details: S. cerevisiae deletion strains, growth OD
# [1] = locus YAL013W, strain DEP1, stronger effect = lower value
# [2] = locus YBR229C, strain ROT2, stronger effect = lower value
# [3] = locus YCL061C, strain MRC1, stronger effect = lower value
# [4] = locus YDL101C, strain DUN1, stronger effect = lower value
# [5] = locus YDR150W, strain NUM1, stronger effect = lower value
# [6] = locus YEL061C, strain CIN8, stronger effect = lower value
# [7] = locus YGR078C, strain PAC10, stronger effect = lower value
# [8] = locus YHR030C, strain SLT2, stronger effect = lower value
# [9] = locus YHR087W, strain rtc3, stronger effect = lower value
# [10] = locus YJR043C, strain POL32, stronger effect = lower value
# [11] = locus YJR075W, strain HOC1, stronger effect = lower value
# [12] = locus YLR039C, strain RIC1, stronger effect = lower value
# [13] = locus YLR058C, strain SHM2 (second series), stronger effect = lower value
# [14] = locus YLR085C, strain ARP6, stronger effect = lower value
# [15] = locus YLR262C, strain YPT6, stronger effect = lower value
# [16] = locus YML094W, strain GIM5, stronger effect = lower value
# [17] = locus YMR219W, strain ESC1, stronger effect = lower value
# [18] = locus YMR263W, strain SAP30, stronger effect = lower value
# [19] = locus YMR307W, strain GAS1, stronger effect = lower value
# [20] = locus YNL153C, strain GIM3, stronger effect = lower value
# [21] = locus YNL298W, strain CLA4 (second series), stronger effect = lower value
# [22] = locus YNL322C, strain KRE1, stronger effect = lower value
# [23] = locus YNR030W, strain Alg12, stronger effect = lower value
# [24] = locus YPL055C, strain LGE1, stronger effect = lower value
# [25] = locus YPL241C, strain CIN2, stronger effect = lower value
# [26] = locus YPR135W, strain CTF4, stronger effect = lower value
smiles,measurement,setting,value
Cc1[nH]ncc1-c1ccccc1,normalized growth,[1],1
same,normalized growth,[2],0.978
same,normalized growth,[3],0.973
same,normalized growth,[4],0.979
same,normalized growth,[5],1.01
same,normalized growth,[6],0.986
same,normalized growth,[7],0.998
same,normalized growth,"locus YGR229C, strain SMI1, stronger effect = lower value",0.999
same,normalized growth,[8],0.981
same,normalized growth,[9],1.02
same,normalized growth,"locus YJL187C, strain SWE1, stronger effect = lower value",0.983
same,normalized growth,[10],0.984
same,normalized growth,[11],1.02
same,normalized growth,[12],0.873
same,normalized growth,[13],0.986
same,normalized growth,[14],0.994
same,normalized growth,[15],0.896
same,normalized growth,[16],0.974
same,normalized growth,[17],0.995
same,normalized growth,[18],0.967
same,normalized growth,[19],0.933
same,normalized growth,"locus YNL128W, strain TEP1, stronger effect = lower value",0.993
same,normalized growth,[20],0.961
same,normalized growth,[21],0.98
same,normalized growth,[22],1.01
same,normalized growth,[23],0.991
same,normalized growth,[24],1.07
same,normalized growth,[25],0.986
same,normalized growth,[26],0.921
Cc1c2c(=O)[nH]ncc2c(-c2ccccc2)n1-c1ccc([N+](=O)[O-])cc1,normalized growth,"locus YAR019C, strain CDC15, stronger effect = lower value",0.99
same,normalized growth,"locus YBL105C, strain PKC1, stronger effect = lower value",0.999
same,normalized growth,"locus YBR135W, strain CKS1, stronger effect = lower value",0.998
same,normalized growth,"locus YBR136W, strain MEC1, stronger effect = lower value",0.993
same,normalized growth,"locus YBR160W, strain CDC28, stronger effect = lower value",0.99
same,normalized growth,"locus YDL017W, strain CDC7, stronger effect = lower value",0.999
same,normalized growth,"locus YDL028C, strain MPS1, stronger effect = lower value",0.987
same,normalized growth,[4],0.991
same,normalized growth,"locus YDL108W, strain KIN28, stronger effect = lower value",0.989
same,normalized growth,"locus YDL132W, strain cdc53, stronger effect = lower value",0.991
same,normalized growth,"locus YDL214C, strain PRR2, stronger effect = lower value",0.953
same,normalized growth,"locus YDR052C, strain DBF4, stronger effect = lower value",1
same,normalized growth,"locus YDR054C, strain cdc34, stronger effect = lower value",1
same,normalized growth,"locus YDR226W, strain ADK1, stronger effect = lower value",0.991
same,normalized growth,"locus YDR477W, strain SNF1, stronger effect = lower value",0.925
same,normalized growth,"locus YER123W, strain YCK3, stronger effect = lower value",0.958
same,normalized growth,"locus YER133W, strain GLC7, stronger effect = lower value",0.946
same,normalized growth,"locus YFL009W, strain cdc4, stronger effect = lower value",0.975
same,normalized growth,"locus YFL029C, strain CAK1, stronger effect = lower value",0.977
same,normalized growth,"locus YFR003C, strain YPI1, stronger effect = lower value",0.99
same,normalized growth,"locus YFR019W, strain FAB1, stronger effect = lower value",0.95
same,normalized growth,"locus YFR028C, strain CDC14, stronger effect = lower value",0.978
same,normalized growth,"locus YGR040W, strain KSS1, stronger effect = lower value",0.939
same,normalized growth,"locus YGR052W, strain FMP48, stronger effect = lower value",1.01
same,normalized growth,"locus YGR092W, strain DBF2, stronger effect = lower value",1
same,normalized growth,[8],0.812 (active)
same,normalized growth,"locus YHR079C, strain IRE1, stronger effect = lower value",0.994
same,normalized growth,"locus YHR082C, strain KSP1, stronger effect = lower value",1.01
same,normalized growth,"locus YHR205W, strain SCH9, stronger effect = lower value",0.937
same,normalized growth,"locus YIL147C, strain SLN1, stronger effect = lower value",0.993
same,normalized growth,"locus YJL095W, strain BCK1, stronger effect = lower value",0.903
same,normalized growth,"locus YJL128C, strain PBS2, stronger effect = lower value",0.988
same,normalized growth,"locus YJL157C, strain FAR1, stronger effect = lower value",0.971
same,normalized growth,"locus YJR016C, strain ILV3, stronger effect = lower value",0.986
same,normalized growth,"locus YJR066W, strain TOR1 (second series), stronger effect = lower value",0.928
same,normalized growth,"locus YJR066W, strain TOR1, stronger effect = lower value",0.954
same,normalized growth,"locus YKL048C, strain ELM1, stronger effect = lower value",0.94
same,normalized growth,"locus YKL067W, strain YNK1, stronger effect = lower value",0.935
same,normalized growth,"locus YKL101W, strain HSL1, stronger effect = lower value",0.968
same,normalized growth,"locus YKL193C, strain SDS22, stronger effect = lower value",0.996
same,normalized growth,"locus YKL203C, strain TOR2, stronger effect = lower value",1.03
same,normalized growth,"locus YLR113W, strain HOG1, stronger effect = lower value",0.871
same,normalized growth,"locus YLR133W, strain CKI1, stronger effect = lower value",0.975
same,normalized growth,"locus YLR403W, strain SFP1, stronger effect = lower value",0.963
same,normalized growth,"locus YML070W, strain DAK1, stronger effect = lower value",0.93
same,normalized growth,"locus YMR001C, strain CDC5, stronger effect = lower value",0.989
same,normalized growth,"locus YMR205C, strain PFK2 (second series), stronger effect = lower value",0.956
same,normalized growth,"locus YMR277W, strain FCP1, stronger effect = lower value",0.979
same,normalized growth,"locus YNL006W, strain LST8, stronger effect = lower value",0.983
same,normalized growth,"locus YNL020C, strain ARK1, stronger effect = lower value",0.975
same,normalized growth,"locus YNL161W, strain CBK1, stronger effect = lower value",0.998
same,normalized growth,"locus YNL183C, strain NPR1, stronger effect = lower value",1.03
same,normalized growth,"locus YNL207W, strain RIO2, stronger effect = lower value",1
same,normalized growth,"locus YNL222W, strain SSU72, stronger effect = lower value",0.98
same,normalized growth,"locus YNL307C, strain MCK1 (second series), stronger effect = lower value",0.949
same,normalized growth,"locus YOL078W, strain AVO1, stronger effect = lower value",0.995
same,normalized growth,"locus YOL136C, strain PFK27, stronger effect = lower value",0.938
same,normalized growth,"locus YOR061W, strain CKA2, stronger effect = lower value",0.955
same,normalized growth,"locus YOR119C, strain RIO1, stronger effect = lower value",0.975
same,normalized growth,"locus YOR231W, strain MKK1, stronger effect = lower value",0.936
same,normalized growth,"locus YOR329C, strain SCD5, stronger effect = lower value",0.993
same,normalized growth,"locus YPL031C, strain PHO85, stronger effect = lower value",0.941
same,normalized growth,"locus YPL153C, strain RAD53, stronger effect = lower value",0.939
same,normalized growth,"locus YPL204W, strain HRR25, stronger effect = lower value",0.933
same,normalized growth,"locus YPL209C, strain IPL1, stronger effect = lower value",1
same,normalized growth,"locus YPL256C, strain CLN2, stronger effect = lower value",0.931
same,normalized growth,"locus YPR025C, strain CCL1, stronger effect = lower value",0.988
same,normalized growth,"locus YPR106W, strain ISR1, stronger effect = lower value",1.01
same,normalized growth,"locus YPR111W, strain DBF20, stronger effect = lower value",1
same,normalized growth,"strain NNK1, stronger effect = lower value",1.01
same,normalized growth,"strain TSCII, stronger effect = lower value",0.987
COc1ccc(NS(=O)(=O)c2c(C)noc2C)cc1,normalized growth,[1],1.03
same,normalized growth,[2],1.02
same,normalized growth,[3],1
same,normalized growth,[4],1.02
same,normalized growth,[5],0.995
same,normalized growth,[6],1.03
same,normalized growth,[7],1.04
same,normalized growth,[8],1.06
same,normalized growth,[9],1.02
same,normalized growth,[10],0.995
same,normalized growth,[11],1.02
same,normalized growth,"locus YKL190W, strain CNB1, stronger effect = lower value",1
same,normalized growth,[12],1.02
same,normalized growth,[13],1
same,normalized growth,[14],1.02
same,normalized growth,[15],1.01
same,normalized growth,[16],1.07
same,normalized growth,[17],0.996
same,normalized growth,[18],0.993
same,normalized growth,[19],0.941
same,normalized growth,[20],1.02
same,normalized growth,[21],1.02
same,normalized growth,[22],1.01
same,normalized growth,[23],1.04
same,normalized growth,"locus YOL006C, strain TOP1, stronger effect = lower value",1.03
same,normalized growth,[24],1.06
same,normalized growth,[25],0.911
same,normalized growth,[26],1.02
